Compounds with a hit are over-represented: about 19% of the library has one in this group of screens.
KB-3-1 cytotox = qHTS assay for MDR1-selective chemotherapeutics: Primary screen using the parental adenocarcinoma cell KB-3-1; Potency, µM (highest dose often 46.1 µM), usual class: cytotoxic; AID 1347075, 2019; 400,000 tested, 1.4% active; KB-3-1 viability, CellTiter-Glo ATP luminescence, 72 h; further: nearly all actives have a fitted effect of over 60% in size
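Cells are dispensed, compounds pinned in, plates held at 37 °C for 72 h, then CellTiter-Glo is added and luminescence read after 10 minutes. Cell line: parental KB-3-1 in phenol-red-free DMEM, 10% FBS.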
HT1080-NT tox = qHTS for induction of synthetic lethality in tumor cells producing 2HG: qHTS for the HT-1080-NT fibrosarcoma cell line | HT-1080-NT fibrosarcoma viability, CellTiter-Glo ATP luminescence, 48 h | Potency, µM (highest dose often 46.1 µM), for inactives: top-dose activity, negative = less viability, most hits filed as cytotoxic | 360,000 tested, 1.6% active | AID 686970, 2013;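 further: NT is the 2HG producing partner of a matched IDH1 knockdown line; 0% = DMSO-treated cells and -100% = media-only wells without cells; nearly all actives have a fitted effect of over 55% in size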
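HT-1080-NT; 750 cells/well; 5% FBS RPMI; 48 h compound, 37 degrees C; CellTiter-Glo luminescence; curve fitting and curve-class assignment.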
DT40 TDP1 no CPT = qHTS for Inhibitors of human tyrosyl-DNA phosphodiesterase 1 (TDP1): qHTS in cells in absence of CPT. DT40 Tdp1-/- hTDP1 cells, no CPT, ATP luminescence, 48 h. Potency, µM (doses to about 46.2 µM), without a hit: at the highest dose activity change, negative = growth inhibition, actives largely listed as inhibitors. 420,000 tested, 15% active. AID 686978, 2013; further: nearly all actives have a fitted effect of over 55% in size
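Growth of hTDP1-complemented DT40 Tdp1-knockout cells is measured by ATP luminescence after at least 48 hr compound exposure at 37 °C, with DMSO substituting for the 20 nM CPT used in the parallel screen.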
KB-V1 cytotox = qHTS assay for MDR1-selective chemotherapeutics: Primary screen using the drug-selected MDR subline cells KB-V1 | KB-V1 MDR cells viability, CellTiter-Glo, 72 h | 400,000 tested, 3.4% active | Potency, µM (doses to about 46.1 µM), most hits filed as cytotoxic; further: nearly all actives have a fitted effect of over 60% in size
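Luminescent ATP read-out (CellTiter-Glo, 10 min) measures survival of drug-selected KB-V1 MDR cells after 72 h, 37 degrees C compound exposure. Medium: phenol-red-free DMEM, 10% FBS. Values from fitted concentration-response curves.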
DT40 TDP1 CPT = qHTS for Inhibitors of human tyrosyl-DNA phosphodiesterase 1 (TDP1): qHTS in cells in presence of CPT; chicken DT40 Tdp1-/-;hTDP1 cells + 20 nM CPT, ATP luminescence, 48 h; Potency, µM (highest dose often 46.2 µM), for the others: at the highest dose activity change, negative = growth inhibition, actives largely listed as inhibitors; 420,000 tested, 12% active; AID 686979, 2013; further: nearly all actives have a fitted effect of over 55% in size
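Cell growth measured by CellTiter-Glo luminescence after a minimum 48 h, 37 C compound exposure with 20 nM CPT in Tdp1-knockout DT40 cells stably expressing hTDP1, seeded 400/well; qHTS titration format.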
HT1080 IDH1KD tx = qHTS for induction of synthetic lethality in tumor cells producing 2HG: qHTS for the HT-1080-IDH1KD cell line; HT-1080 IDH1 knockdown viability, ATP luminescence, 48 h; Potency, µM (titrated, usually from 46.1 µM), without a hit: at the top dose activity, negative = toxicity, usual class: cytotoxic; 360,000 tested, 2% active; AID 686971, 2013;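 further: 0% = DMSO wells and -100% = cell-free medium wells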
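CellTiter-Glo luminescence after 48 h compound exposure at 37 degrees C of IDH1-knockdown HT-1080 cells in 5% FBS RPMI. %Activity scaled between DMSO wells and cell-free media wells, with curves fitted and assigned curve classes.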
* marks the source's active call; other numbers are inactive results; i = inactive; u = inconclusive; x = not tested or not shown; [ ] = another dose, or the depositor's remark. The call rests on the fitted dose curve; in most records, active means well fitted curve in the direction sought with a large enough effect; inconclusive means small, poorly fitted or top-dose-only effect, or another doubt; inactive means no such curve, though single readings can be large; an effect the other way counts as inactive or inconclusive. Unless noted, on the % scale 0 is the no-effect control and ±100 the full control effect; potency means the concentration at half of the fitted maximal effect.

SMILES	KB-3-1 cytotox	HT1080-NT tox	DT40 TDP1 no CPT	KB-V1 cytotox	DT40 TDP1 CPT	HT1080 IDH1KD tx
C#CCn1c(=NC(=O)c2cccs2)sc2cccc(OCC)c21	i	-6.0%	20.6µM*	i	-25.0%	9.1%
CC1(C)Cc2ccccc2C(/C(C#N)=N/O)=N1	i	5.3%	23.1µM*	i	14.6µM*	4.1%
CCc1cccc(CC)c1NC(=O)c1ccc(-c2cc(Cl)ccc2Cl)o1	i	0.0%	u	i	u	9.2%
O=C(Nc1ccccc1)c1cc(S(=O)(=O)NCc2ccncc2)ccc1Cl	x	-30.0%	8.2µM*	x	9.2µM*	-18.2%
Cc1ccc(Nc2nc(NCCO)nc(N3CCCC3)n2)cc1	i	x	x	i	x	x
Cc1c(C(=O)NCc2ccc(F)cc2)sc2ncnc(NCC3CCCO3)c12 (centres undefined)	x	x	-14.1%	x	-13.2%[9.04 µM]	x
COc1ccc(/C=C2\N=C3CCCCCN3C2=O)cc1	i	-2.5%	-5.2%	i	4.6%	16.3%
CCOC1=C2CN(S(=O)(=O)c3ccc(C)cc3)C(c3cccc(Cl)c3)CC2NC(c2ccccc2)C1 (centres undefined)	u	0.0%	u	u	18.4µM*	-0.4%
Cc1ccc(CN2CCN(Cc3ccco3)CC2)cc1	i	9.0%	-5.9%	i	u	1.8%
CC1(CO)COC2(OC1)C(=O)Nc1ccccc12 (centres undefined)	i	-0.1%	6.2%	i	1.1%	3.7%
CCN(Cc1ccccc1)C(c1ccccn1)c1nnnn1C1CCCCC1 (centres undefined)	i	11.5%	u	u	u	12.6%
COc1ccccc1C(CNC(=O)C1CC(=O)N(Cc2ccccc2)C1)N1CCCC1 (centres undefined)	i	-1.2%	4.61µM*	i	-2.3%	-2.4%
Cc1ccc([C@@H]2CC(=O)[C@@H]3CN(S(=O)(=O)c4ccc(C)cc4)[C@H](c4ccc(Cl)cc4)C[C@@H]3N2S(=O)(=O)c2ccc(Cl)cc2)cc1	i	-2.9%	u	i	-18.1%	6.8%
CCC(CC)NC(=O)CN1CCN(S(=O)(=O)c2cccs2)CC1	i	3.5%	-2.6%	i	11.3%	5.1%
O=C(NCc1ccco1)c1cccc(-c2nnc(-c3ccccc3)o2)c1	u	-5.5%	u	u	20.6µM*	-30.0%
Cn1c(=O)[nH]c(=O)c2c1nc(Br)n2CCCSc1nc2ccccc2o1	u	u	25.9µM*	u	u	u
O=C(NN=C1CCCCCCC1)c1ccccn1	i	-4.9%	-11.1%	i	0.0%	-6.5%
COc1ccc2c(c1)C(=NNC(=O)c1ccccn1)c1cc(OC)ccc1-2	u	20.0%	2.59µM*	i	4.61µM*	0.9%
CCc1cc2c(=O)c(-c3ccc(F)cc3)c(C)oc2cc1OCC(=O)O	i	15.6%	1.7%	i	20.4%	u
CCOC(=O)c1ccc(-c2c(C)cc3oc(=O)cc(-c4ccccc4)c3c2C)cc1	u	4.8%	u	i	u	5.7%
CCCNC(=O)C1(C)CCCN(Cc2csc(-c3ccccc3)n2)C1 (centres undefined)	u	-27.0%	20.6µM*	i	u	-3.8%
CC(=O)NC(=S)Nc1ccc2oc(=O)ccc2c1	i	u	-1.3%	i	7.8%	15.6%
COc1cccc(NC(=O)CSc2nc3ccccc3c3nc4ccccc4n23)c1	i	u	16.4µM*	i	11.6µM*	u
CCNC(=S)N1CCN(c2cccc(C(F)(F)F)c2)CC1	i	3.8%	13µM*	i	14.6µM*	-0.2%
CCOc1ccc(C(=O)CSc2nc3cc(C(=O)NC4CCCC4)ccc3c(=O)n2CC2CCCO2)cc1 (centres undefined)	i	x	0.6%	i	0.0%	x
SMILES	KB-3-1 cytotox	HT1080-NT tox	DT40 TDP1 no CPT	KB-V1 cytotox	DT40 TDP1 CPT	HT1080 IDH1KD tx
Cc1c(C(=O)N/N=C/c2c(O)ccc3ccccc23)nnn1-c1nonc1N	u	u	3.66µM*	i	5.8µM*	0.581µM*
Cc1ccc(NC(=O)CNC(=O)c2ccc(C(C)(C)C)cc2)cc1S(=O)(=O)N1CCOCC1	u	-8.6%	u	i	u	-9.2%
CCOc1ccc(NC(=O)c2nn(C)c3c2CS(=O)(=O)c2ccccc2-3)cc1	i	x	-9.0%	i	4.1%	x
Cc1onc(-c2c(F)cccc2Cl)c1C(=O)N(Cc1ccccc1)C(C)C	i	1.7%	9.2µM*	u	u	-19.8%
Cc1ccccc1-c1ccc(C(=O)Nc2cccc(F)c2)o1	i	10.7%	20.6µM*	i	u	6.0%
c1cncc(-c2cncnc2-n2ccnc2)c1	x	x	13.0%	x	5.8%	x
CC(C)C[C@H]1CN=C(Nc2ccccc2)N1CCC1CCCC1	i	3.2%	23.1µM*	i	u	-0.8%
CC(C)NC(=O)N1Cc2cc(C(=O)NC3CCCC3)nc(-c3cccc(-c4cccnc4)c3)c2[C@H]1CCO	i	u	u	i	u	u
COc1ccccc1CNC(=O)CCNS(=O)(=O)c1cc(Br)cnc1N	i	0.5%	u	i	u	-2.0%
C[C@@H]1CCCCO[C@H](CN(C)Cc2ccc(Cl)c(Cl)c2)[C@@H](C)CN([C@H](C)CO)C(=O)c2cc(N(C)C)ccc2O1	u	15.5%	23.1µM*	i	18.4µM*	-10.5%
O=C(N/N=C1\CCc2ccccc21)c1ccccc1O	i	u	23.1µM*	20.6µM*	-23.5%	u
COc1cc2c(cc1OC)C1CCc3cc4c(cc3C1N=C2)OCO4 (centres undefined)	u	1.0%	13µM*	u	16.4µM*	-8.6%
O=C(Nc1ccc(S(=O)(=O)N2CCCC2)cc1)c1ccc2c(=O)n3c(nc2c1)CCCCC3	i	3.5%	16.4µM*	i	u	2.2%

Assay outcomes (PubChem BioAssay)
